From the supplement of paper PMC6992640

Test system: HCI01 (cells of a triple-negative basal-like breast cancer xenograft)
Assay: cell viability of combination (% of vehicle); higher = less cytotoxic
Details: 1 µM; 72 h; partner dose: 10 nM
Procedure: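 PDX cells were treated for 72 h with each drug at 1 µM plus carfilzomib (10 nM; 100 nM for WHIM2). Luciferase viability is expressed as percent of vehicle.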

Row | Structure (SMILES) | cell viability of combination
1 | CCCCCCCCCCCC[N+](C)(C)CCOc1ccccc1.[Br-] [Domiphen Bromide] + CC(C)C[C@H](NC(=O)[C@H](CCc1ccccc1)NC(=O)CN1CCOCC1)C(=O)N[C@@H](Cc1ccccc1)C(=O)N[C@@H](CC(C)C)C(=O)[C@@]1(C)CO1 [Carfilzomib] | 71.1
2 | Cc1cc(C(C#N)c2ccc(Cl)cc2)c(Cl)cc1NC(=O)c1cc(I)cc(I)c1O (stereo not given) [Closantel] + CC(C)C[C@H](NC(=O)[C@H](CCc1ccccc1)NC(=O)CN1CCOCC1)C(=O)N[C@@H](Cc1ccccc1)C(=O)N[C@@H](CC(C)C)C(=O)[C@@]1(C)CO1 [Carfilzomib] | 70.3
3 | Cc1cc(C(C#N)c2ccc(Cl)cc2)c(Cl)cc1NC(=O)c1cc(I)cc(I)c1[O-].[Na+] (stereo not given) [Closantel Sodium] + CC(C)C[C@H](NC(=O)[C@H](CCc1ccccc1)NC(=O)CN1CCOCC1)C(=O)N[C@@H](Cc1ccccc1)C(=O)N[C@@H](CC(C)C)C(=O)[C@@]1(C)CO1 [Carfilzomib] | 68.9
4 | CCCCCCCCCCCCCCCC[N+](C)(C)C.[Br-] [Cetrimonium Bromide (CTAB)] + CC(C)C[C@H](NC(=O)[C@H](CCc1ccccc1)NC(=O)CN1CCOCC1)C(=O)N[C@@H](Cc1ccccc1)C(=O)N[C@@H](CC(C)C)C(=O)[C@@]1(C)CO1 [Carfilzomib] | 72.8
5 | CCCCCCCCCCCCCCCC[n+]1ccccc1.[Cl-] [Cetylpyridinium Chloride] + CC(C)C[C@H](NC(=O)[C@H](CCc1ccccc1)NC(=O)CN1CCOCC1)C(=O)N[C@@H](Cc1ccccc1)C(=O)N[C@@H](CC(C)C)C(=O)[C@@]1(C)CO1 [Carfilzomib] | 77
